Measurements taken from the supplement of paper PMC8387472.
Counter-ions that a name gives are not always drawn. ± gives the standard deviation of the averaged measurements.

Tested on: mESC LDLR-Dup GFP reporter (SpCas9 MH-deletion repair)
Experiment: fraction of GFP+ cells relative to DMSO control (fold change); higher = more MH-deletion repair to in-frame LDLR (or more editing)
Conditions: 2 µM; 7 days post-transfection

With `C/C(=C\C(=O)Nc1ccccc1C(=O)O)c1ccc2ccccc2c1` as the molecule, how does the “fraction of GFP+ cells” value read?
The value was 0.984 ± 0.45.

`CN1CCc2c(c3ccccc3n2Cc2ccc(C(=O)NO)cc2)C1` [Tubastatin A HCl] was tested. Which “fraction of GFP+ cells” value did it give?
The value was 0.623 ± 0.15.

With `CN(C)C(=O)c1cc2cnc(Nc3ccc(N4CCNCC4)cn3)nc2n1C1CCCC1` [Ribociclib (LEE011)] as the molecule, how does the “fraction of GFP+ cells” value read?
Its value is 1.04 ± 0.21.

Which “fraction of GFP+ cells” value does the source give for `NC(=O)c1nc(F)cnc1O` [Favipiravir (T-705)] here?
Its value is 0.826 ± 0.25.

`CN(C)c1ccc(-c2nc3ncc(Cl)c(N4CCN(CC(=O)Nc5nccs5)CC4)c3[nH]2)cc1` was tested. Which “fraction of GFP+ cells” value did it give?
The value was 0.872 ± 0.39.

`CS(=O)(=O)OCCCCOS(C)(=O)=O` [Busulfan] was tested. Which “fraction of GFP+ cells” value did it give?
The value was 1.36 ± 0.93.

For `CC(C)OC(=O)[C@H](C)N[P@](=O)(OC[C@H]1O[C@@H](n2ccc(=O)[nH]c2=O)[C@](C)(F)[C@@H]1O)Oc1ccccc1` [Sofosbuvir (PSI-7977, GS-7977)], which “fraction of GFP+ cells” value is on record?
Its value is 1.03 ± 0.4.

How did the “fraction of GFP+ cells” value turn out when `Cc1cc(Cl)ccc1OCCCC(=O)NO` [Droxinostat] was run?
Its value is 0.706 ± 0.06.

`NC[C@@](O)(c1ccc(Cl)cc1)c1ccc(-c2cn[nH]c2)cc1` was tested. Which “fraction of GFP+ cells” value did it give?
The value was 1.33 ± 0.93.

With `CC(C)[C@H](CO)Nc1nc(Nc2cccc(Cl)c2)c2ncn(C(C)C)c2n1` [Purvalanol A] as the molecule, how does the “fraction of GFP+ cells” value read?
Its value is 0.716 ± 0.095.

For `C[C@]1(c2nc3c(C(N)=O)cccc3[nH]2)CCCN1` [Veliparib (ABT-888)], which “fraction of GFP+ cells” value is on record?
Its value is 0.657 ± 0.19.

With `Cn1cc(/C=C/C(=O)c2cccc(F)c2)cc1/C=C/C(=O)NO` as the molecule, how does the “fraction of GFP+ cells” value read?
Its value is 0.876 ± 0.1.

With `OCc1ccc(-c2ccc(-c3ccc(CO)s3)o2)s1` as the molecule, how does the “fraction of GFP+ cells” value read?
Its value is 0.657 ± 0.23.

For `Cc1n[nH]c2ncc(C(=O)N3CCC[C@H]3c3ccc(Cl)cc3)cc12`, which “fraction of GFP+ cells” value is on record?
Its value is 1.35 ± 0.069.

Which “fraction of GFP+ cells” value does the source give for `C[C@H]1COc2c(N3CCN(C)CC3)c(F)cc3c(=O)c(C(=O)O)cn1c23` [Levofloxacin] here?
The value was 0.954 ± 0.01.

How did the “fraction of GFP+ cells” value turn out when `Oc1cccc(-c2nc(N3CCOCC3)c3oc4ncccc4c3n2)c1` was run?
The value was 0.542 ± 0.15.

Which “fraction of GFP+ cells” value does the source give for `CCc1ccc(/C=C2/SC(=S)NC2=O)cc1` here?
Its value is 0.853 ± 0.25.

For `COc1nc(N)nc2c1ncn2[C@@H]1O[C@H](CO)[C@@H](O)[C@@H]1O` [Nelarabine], which “fraction of GFP+ cells” value is on record?
Its value is 1.12 ± 0.14.

For `C[C@H](NC(=O)CCc1nc2ccccc2c(=O)[nH]1)c1ccccc1`, which “fraction of GFP+ cells” value is on record?
Its value is 0.781 ± 0.051.

How did the “fraction of GFP+ cells” value turn out when `COCCCc1sc(-c2ccccc2)nc1C(=O)Nc1ccccc1-c1nc2cc(CN3CCCC3)cnc2s1` was run?
The value was 1.15 ± 0.33.

With `Cc1ccc(C(=O)OCc2ccc([C@@H](CN)C(=O)Nc3ccc4cnccc4c3)cc2)c(C)c1` as the molecule, how does the “fraction of GFP+ cells” value read?
The value was 1.71 ± 0.5.

For `CC(C)(Oc1ccc(C2CC2(Cl)Cl)cc1)C(=O)O` (stereo not given) [Ciprofibrate], which “fraction of GFP+ cells” value is on record?
The value was 1.74 ± 0.1.

For `CN1CCc2c(c3ccccc3n2Cc2ccc(C(=O)NO)cc2)C1` [Tubastatin A], which “fraction of GFP+ cells” value is on record?
The value was 0.802 ± 0.093.

For `C=C1C(=O)O[C@@H]2/C=C(\C)CC/C=C(\C)CC[C@@H]12` [Costunolide], which “fraction of GFP+ cells” value is on record?
Its value is 1.22 ± 0.2.

Which “fraction of GFP+ cells” value does the source give for `O=S(=O)(N=Cc1c(O)ccc2ccccc12)c1cccs1` here?
The value was 1.15 ± 0.65.

`COc1cc2c(Nc3ccc(NC(=O)c4ccccc4)cc3)ncnc2cc1OCCCN1CCOCC1` was tested. Which “fraction of GFP+ cells” value did it give?
The value was 0.59 ± 0.2.

For `CO[C@H]1/C=C/O[C@@]2(C)Oc3c(C)c(O)c4c(O)c(c5c(nc6cc(C)ccn65)c4c3C2=O)NC(=O)/C(C)=C\C=C\[C@H](C)[C@H](O)[C@@H](C)[C@@H](O)[C@@H](C)[C@H](OC(C)=O)[C@@H]1C` [Rifaximin], which “fraction of GFP+ cells” value is on record?
Its value is 0.938 ± 0.38.

For `Nc1nc(NC2CC2)cc(-c2cccc(Cl)c2Cl)n1`, which “fraction of GFP+ cells” value is on record?
The value was 0.918 ± 0.2.

With `COc1c(N2CCNC(C)C2)c(F)cc2c(=O)c(C(=O)O)cn(C3CC3)c12` (stereo not given) [Gatifloxacin] as the molecule, how does the “fraction of GFP+ cells” value read?
The value was 0.995 ± 0.12.

`COc1ccc(CCNCc2ccc(OCc3ccc(Cl)nc3)c(OC)c2)cc1OC` was tested. Which “fraction of GFP+ cells” value did it give?
Its value is 1.56 ± 0.28.

`Cc1cn([C@H]2C[C@H](N=[N+]=[N-])[C@@H](CO)O2)c(=O)[nH]c1=O` [Zidovudine] was tested. Which “fraction of GFP+ cells” value did it give?
The value was 1.09 ± 0.18.

`CCOC(=O)NCCCC(=O)NCCc1ccccc1` was tested. Which “fraction of GFP+ cells” value did it give?
The value was 0.748 ± 0.18.

Which “fraction of GFP+ cells” value does the source give for `O=C(O)COc1ccc(Br)cc1C=C1SC(=S)N(Cc2cccnc2)C1=O` [Skp2 inhibitor C1 (SKPin C1)] here?
The value was 0.783 ± 0.085.

How did the “fraction of GFP+ cells” value turn out when `CCC[C@H](NC(=O)/C(C#N)=C/c1cccc(Br)n1)c1ccccc1` [Degrasyn (WP1130)] was run?
Its value is 0.638 ± 0.12.

How did the “fraction of GFP+ cells” value turn out when `CCCC(CCC)C(=O)O` [valproic acid] was run?
Its value is 0.696 ± 0.13.

For `Nc1ccn(C[C@@H](CO)OCP(=O)(O)O)c(=O)n1` [Cidofovir], which “fraction of GFP+ cells” value is on record?
Its value is 1.02 ± 0.1.

With `CNC1CCCN(c2c(F)cc3c(=O)c(C(=O)O)cn(C4CC4)c3c2OC)C1` (stereo not given) [Balofloxacin] as the molecule, how does the “fraction of GFP+ cells” value read?
Its value is 0.978 ± 0.15.

With `CCc1nc(N)nc(N)c1-c1ccc(Cl)cc1` [Pyrimethamine] as the molecule, how does the “fraction of GFP+ cells” value read?
The value was 1.5 ± 1.2.

With `NC(=O)c1ncn([C@@H]2O[C@H](CO)[C@@H](O)[C@H]2O)c1O` [Mizoribine] as the molecule, how does the “fraction of GFP+ cells” value read?
The value was 1.05 ± 0.12.

`O=c1cc(N2CCOCC2)oc2c1ccc1ccccc12` was tested. Which “fraction of GFP+ cells” value did it give?
The value was 0.548 ± 0.39.
